Data: PubChem BioAssay AID1347383 (Zoeller Lab, School of Medicine, Boston University, 2020)
Activity calls are given as the source filed them.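 How the source made its calls: active means cell survival after UV exposure 2 SD above solvent-only control wells at 10 µM, confirmed on one or two repeats; inactive means the rest.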

Experiment: cell survival after pyrene fatty acid photosensitization – ZR-82 cells, Analyticon library, screen 2, phospholipid biosynthesis inhibitor project, primary screen (AID 1347383);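 further: survival reflects blocked phospholipid synthesis cutting uptake of the phototoxic fatty acid; compound and fatty acid exposure 3 h then viability read next day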
Conditions: ZR-82 CHO cells, pyrene-fatty acid UV killing, CellTiter Blue; at 10 µM; peroxisome-deficient CHO-K1 variant; with DGAT-1, DGAT-2 and ACAT inhibitors

| SMILES | outcome |
| --- | --- |
| CO[C@@H]1[C@H](OC(=O)/C=C/C(O)C(C)O)CC[C@]2(CO2)[C@H]1[C@@]1(C)O[C@@H]1CC=C(C)C (some centres undefined) | inactive |
| COc1cc(CCc2ccc(OCC(O)C(C)(C)O)cc2)cc2c1OCO2 (centres undefined) | inactive |
| Oc1cc(O)cc(/C=C/c2ccc(O)c(O)c2)c1 | inactive |
| C/C=C/c1cc(O)c(C(=O)C(=O)CC)c(=O)o1 | inactive |
| C=C1[C@H]2CC[C@H](C(=O)O)[C@@]23CC[C@H](C3)C1(C)C | inactive |
| CCC(=O)C1OC(O)(CCC2=CCOC2=O)C2(C)CCCC(C)(C)C12 (centres undefined) | inactive |
| CC(=O)/C=C(O)/C=C/c1ccc(O)cc1 | inactive |
| CCC(C)(O)C(O)C(=O)OCC1CC[N+]2([O-])CCCC12 (centres undefined) | inactive |
| C[N+](C)(C)C(Cc1c[nH]c2ccccc12)C(=O)[O-] (centres undefined) | inactive |
| O=C(O)COC(=O)CCCCCCCO | inactive |
| COc1ccc2c(c1OC)C(=O)N1CCc3cc4c(cc3C(=O)C21O)OCO4 (centres undefined) | inactive |
| CC1(C)CC2C3OC(O)C4(O)OC(C)(CC34)C2C1 (centres undefined) | inactive |
| CC(=O)OC1CC2C(C)(C)C(=O)C=CC2(C)C2CC(=O)C3=C(CCC3C3=CC(O)OC3=O)C12C (centres undefined) | inactive |
| O=C1C(c2[nH]c3ccccc3c2O)=Nc2ccccc21 | inactive |
| Cc1c(O)cc(C(C)C)c(O)c1-c1c(C)c(O)cc(C(C)C)c1O | inactive |
| Cc1cc(O)c2c3c(c(O)c4c(c13)OC(C)C4(C)C)C(=O)O2 (centres undefined) | inactive |
| COc1cc(C[C@H]2C(=O)OC[C@@H]2Cc2ccc(OC)c(OC)c2)ccc1O | inactive |
| COc1c(C2=Cc3ccc(O)cc3OC2)ccc(O)c1CC=C(C)C | inactive |
| COc1cc(/C=C/c2cc(O)cc(O)c2)ccc1O | inactive |
| O=C1CC(c2ccccc2)Oc2cc(O)cc(O)c21 (centres undefined) | inactive |

| SMILES | outcome |
| --- | --- |
| CCCO[C@@H]1O[C@H](CO)[C@@H](O)[C@H](O)[C@H]1O[C@@H]1OC[C@@H](O)[C@H](O)[C@H]1O | inactive |
| C/C=C(/C)C(=O)OC1C2OC2C2(CO2)C2C3OC(=O)C(C)C3CCC12C (centres undefined) | inactive |
| NC(=O)c1c[nH]c(Cc2ccccc2)cc1=O | inactive |
| C/C=C(/C)C(=O)OC1C(OC2(C)CCC3C(C4C(C)CCC42)C3(C)C)OC(C)C(O)C1O (centres undefined) | inactive |
| COc1ccc(CC2C(=O)OCC2Cc2cc(OC)c3c(c2)OCO3)cc1OC (centres undefined) | inactive |
| CC#CC#C/C=C1\C=CC2(OC=CC2OC(=O)C=C(C)C)O1 (centres undefined) | inactive |
| C[C@@H]1CCC2C(C)(C)[C@H](O)CC[C@]2(C)[C@@]12Cc1c(O)cc3c(c1O2)CNC3=O (some centres undefined) | inactive |
| COc1c2ccoc2c(OC)c2oc(=O)ccc12 | inactive |
| O=C(O)C(O)Cc1c[nH]c2ccccc12 (centres undefined) | inactive |
| CC1(C)C=Cc2c(ccc3c2O[C@@H]2COc4cc5c(cc4[C@@]2(O)C3=O)OCO5)O1 | inactive |
| C=C1NC(=O)C2CCCN2C1=O (centres undefined) | inactive |
| CC(C(=O)CCCCC(O)C(C)O)C(=O)N1C=CCC1 (centres undefined) | inactive |
| C=C1C2=C(C(=O)N1OC)[C@H](O)[C@](C)(O)[C@H](CCCCC)O2 | inactive |
| C=C(C)C(O)Cc1c(O)cc(CCc2ccccc2)c(CC=C(C)C)c1O (centres undefined) | inactive |
| COC(=O)C1C(O)CCC2CN3CCc4c([nH]c5ccccc45)C3CC21 (centres undefined) | inactive |
| CC(C)=CCOc1ccc(/C=C/C(=O)c2ccc(O)cc2O)cc1 | inactive |
| CC1(C)C=Cc2c(c3ccccc3[nH]c2=O)O1 | inactive |
| Cc1ccc(C(C)C)c(O)c1 | inactive |
| O=C1CCC(=O)NCCCCCN(O)C(=O)CCC(=O)NCCCCCN(O)C(=O)CCC(=O)NCCCCCN1 | inactive |
